# Laboratory results taken from ChEMBL document CHEMBL1157539, “Thousands of chemical starting points for antimalarial lead identification” (Nature, 2010).
# Tests used:
# Format in all cases: functional
# Plasmodium falciparum [1] = experiment: GSK_TCMDC: Inhibition of Plasmodium falciparum 3D7 in whole red blood cells, using parasite LDH activity as an index of growth. Test compounds present at 2uM
# Plasmodium falciparum [2] = experiment: GSK_TCMDC: Inhibition of Plasmodium falciparum Dd2 in whole red blood cells, using parasite LDH activity as an index of growth. Test compounds present at 2uM
# HepG2 = experiment: GSK_TCMDC: Percent inhibition of human HepG2 cell line. Test compounds present at 10uM.
SMILES,Inhibition (Plasmodium falciparum [1]) [%],Inhibition (Plasmodium falciparum [2]) [%],Inhibition (HepG2) [%]
O=C(/C=C/c1ccc(C(F)(F)F)cc1)N1CCC(CCN2CCC(c3c[nH]c4ccccc34)CC2)CC1,100,77,70
CC(Cc1ccc(OCCN2CCN(c3cccc(Cl)c3)CC2)cc1)NCC(O)c1cccc(C(F)(F)F)c1.Cl (centres undefined),99,98,100
Cc1cnc(Nc2ccccc2)nc1NCCC(=O)Nc1ccccc1.O=C(O)C(F)(F)F,89,7,10
O=C(Nc1ccc(CN2CCN(S(=O)(=O)c3ccc(Cl)s3)CC2)cc1)c1cccs1.O=C(O)C(F)(F)F,92,87,14
CC(C)c1ccc2c(c1)c(SC(C)(C)C)c(CC(C)(C)C#N)n2Cc1ccc(Cl)cc1,96,95,0
Cc1cccc2nc(-c3cccc(-c4ccc(NC(=O)c5ccncc5)cc4)c3)[nH]c12,98,74,34
Cl.NCc1ccc(-c2ccc3c(N)nccc3c2)cc1,100,92,28
Cc1cc(C(F)(F)F)n2nc(C(=O)N(Cc3cncn3Cc3cccc(F)c3)CC3CC3)cc2n1,100,92,0
Cc1ccc(/C=C/C(=O)NC2CCC(N3CCC(c4ccccc4C)CC3)CC2)cc1F (centres undefined),96,18,51
Cc1cccc2nc(-c3cccc(-c4cccc(NC(=O)c5c[nH]cn5)c4)c3)[nH]c12,100,91,2
CCn1ccc2c(N3CCCS3(=O)=O)cc(C(=O)N[C@@H](Cc3ccccc3)[C@H](O)CNC3CCCCC3)cc21,97,98,0
O=C1C(c2ccccc2)=C(Nc2ccc([N+](=O)[O-])cc2)c2ccccc21,95,73,0
Cl.N=C1C=C(N)C(=O)c2ccccc21,81,85,99
CCCCCCN1CCC(NCc2ccc(OCCN3CCCC3)cc2)CC1.O=C(O)C(F)(F)F,100,93,23
Cc1ccc(NC(=O)c2ccc3ncccc3c2)cc1OC1CCN(Cc2ccc(F)cc2)CC1.O=C(O)C(F)(F)F,91,22,6
N#Cc1cccc(C(=O)Nc2cccc(-c3ccc(CN4CCC(O)CC4)cc3)c2)c1.O=C(O)C(F)(F)F,86,2,15
CCN1CCN(Cc2ccc3nc(-c4cc(C)n(Cc5cc(Cl)ccc5OCc5ccccc5)n4)[nH]c3c2)CC1.Cl,100,97,11
N=C(NCCCCCCNC(=N)NC(=N)c1ccc(Cl)cc1)NC(=N)c1ccc(Cl)cc1,98,99,10
COc1ccc(N2CCN(CCCOc3ccc(NC(=O)c4cc(Cl)cc(Cl)c4)cc3)CC2)c(OC)c1,100,41,38
CCN(CC)CCN(Cc1ccc(-c2ccc(C(F)(F)F)cc2)cc1)C(=O)Cn1c(CCc2cccc(F)c2F)cc(=O)c(C)c1C.O=C(O)C(O)C(O)C(=O)O,97,87,35
CCN(CC)CC#Cc1ccc2[nH]c(C)c(Cl)c(=O)c2c1,96,95,11
CC(C)c1cc(Oc2c(I)cc(CCNC(=N)N)cc2I)ccc1O.Cl,98,54,19
CCC(CC)n1c(COC)cc2c3c(N)nc(N)nc3ccc21,95,0,71
COCC(=O)N(Cc1ccccc1-c1cccc(CNCc2ccc3c(c2)OCO3)c1)C1CCN(Cc2ccccc2)CC1.O=C(O)C(F)(F)F,94,72,33
CC(Oc1ccc(Cl)cc1Cl)c1nc(-c2ccc(NC(=O)c3ccco3)cc2)no1 (centres undefined),92,82,7
Cn1nccc1C(=O)NCCNCc1ccc(-c2ccc(-c3nc4cc(C(F)(F)F)ccc4[nH]3)cc2)cc1.O=C(O)C(F)(F)F,100,99,35
COc1c(Br)cc(Br)cc1-c1ccc(CN2CC3CCC2CC3)[nH]1.Cl,98,100,91
CNC(=O)c1cc(S(=O)(=O)N2CCN(c3ccccn3)CC2)cs1,99,100,0
